Results as given in PubChem BioAssay (NCATS).
Records with an inconclusive call do not appear. The source made the active and inactive calls. Calls come from the whole dose curve; as a rule, active = well fitted curve in the direction sought with a large enough effect; inconclusive = small, poorly fitted or top-dose-only effect, or another doubt; inactive = no such curve, though single readings can be large; an effect the other way counts as inactive or inconclusive.

Legend:
[1] = target: Glutathione peroxidase 1 (Homo sapiens) (UniProt P07203); assay: Primary qHTS Assay for Inhibitors of Recombinant Selenoprotein Glutathione Peroxidase 1 (GPX1) (AID 1845191); note: nearly all actives have a fitted effect of over 65% in size; for activity, negative = inhibition: % is set by controls: 0 for no effect and ±100 for the full control effect
Glutathione peroxidase 1 (Homo sapiens), sequence (P07203 whole entry, looked up): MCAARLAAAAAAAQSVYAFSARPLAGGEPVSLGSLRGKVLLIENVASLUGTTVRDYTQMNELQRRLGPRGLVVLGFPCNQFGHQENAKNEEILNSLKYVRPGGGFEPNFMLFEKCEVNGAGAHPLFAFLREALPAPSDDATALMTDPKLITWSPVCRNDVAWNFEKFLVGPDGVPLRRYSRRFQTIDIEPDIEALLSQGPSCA
Summary of the method: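 GPX1 10 nM, GR 100 nM, GSH 1 mM, NADPH 0.5 mM, CHP 0.5 mM (final). 30-min cpd preincubation, RT. Ex340/Em450 read t=0, t=15 min.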

[2] = target: Phospholipid hydroperoxide glutathione peroxidase GPX4 (Homo sapiens) (UniProt P36969); assay: Primary qHTS Assay for Inhibitors of Recombinant Selenoprotein Glutathione Peroxidase 4 (GPX4) (AID 1845192); note: nearly all actives have a fitted effect of over 65% in size; for activity change, negative = inhibition: series mostly up to about 50 µM; % is set by controls: 0 for no effect and ±100 for the full control effect
Phospholipid hydroperoxide glutathione peroxidase GPX4 (Homo sapiens), sequence (P36969 whole entry, looked up): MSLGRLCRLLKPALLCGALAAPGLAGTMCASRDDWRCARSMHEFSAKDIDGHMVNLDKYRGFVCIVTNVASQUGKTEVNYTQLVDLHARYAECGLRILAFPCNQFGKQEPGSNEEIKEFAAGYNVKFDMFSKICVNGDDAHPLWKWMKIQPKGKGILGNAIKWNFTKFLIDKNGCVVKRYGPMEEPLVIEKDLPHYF
Summary of the method: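 qHTS, GR-coupled: GPX4 200 nM + cpd 30 min RT → GSH 1 mM, NADPH 0.5 mM, GR 100 nM → CHP 0.5 mM start; fluor 340/450 at t0 and t15 min; no-enzyme wells as control.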

[3] = target: Luciferin 4-monooxygenase (Photinus pyralis) (UniProt P08659); assay: Primary firefly luciferase (FLuc) qHTS assay for identification of artifact compounds. (AID 1845220); note: nearly all actives have a fitted effect of over 60% in size;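 for activity change, negative = inhibition: series mostly up to about 54 µM; plate controls were DMSO vehicle for no effect and no enzyme for full effect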
Summary of the method: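 qHTS, 15 min compound preincubation with substrate (10 uM luciferin, 10 uM ATP) at RT, then 10 nM FLuc; 5 min; luminescence; % inhibition vs no-enzyme/DMSO controls, 4-parameter Hill fit.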

[4] = Primary fluorescence-based thiol-reactive (MSTI) qHTS assay for identification of artifact compounds. (AID 1845221);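 note: series mostly up to about 54 µM; thiol-reactive compounds lower the probe fluorescence signal; nearly all actives have a fitted effect of over 65% in size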
Summary of the method: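 Thiol-reactive compounds detected by quenching of 4 uM MSTI fluorescence (525/598 nm) after 1 h room-temperature dark incubation in PBS pH 7.4, 2% DMSO. qHTS titration; percent inhibition Hill-fitted against Acetyl-MSTI/MSTI controls.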

[5] = system: Nanoluciferase (engineered Oplophorus gracilirostris luciferase); assay: Primary Nanoluciferase (NLuc) qHTS assay for identification of artifact compounds. (AID 1845222); note: series mostly up to about 54 µM
Summary of the method: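 Luminescence read-out of secreted NLuc in S16 cell conditioned medium (1:55); compounds tested with 15 min RT preincubation, then Nano-Glo substrate 1:100, 5 min. % inhibition vs no-enzyme and DMSO controls, 4-parameter Hill fit.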

[6] = Primary redox qHTS assay for identification of artifact compounds. (AID 1845223);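 note: 0% = DMSO and 100% = reference compound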
Summary of the method: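 Redox-cycling detection via DTT (250 uM final) oxidation coupled to Amplex Red (25 uM)/HRP (250 mU/mL) in HBSS. 15 min preincubation plus 30 min after DTT, room temperature. Ex/Em 525/598 nm; 4-parameter Hill fit against DMSO and 10 uM DA3003.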

COc1ccc2c(c1)C13CCCCC1C(C2)N(C)CC3 (stereo unspecified)
inactive: Potency [1] | Potency [2]

O=C1C=CC(=O)C=C1
inactive: Potency [1] | Potency [2]

C/C(=C\c1csc(C)n1)[C@@H]1C[C@@H]2O[C@]2(C)CCC[C@H](C)[C@H](O)[C@@H](C)C(=O)C(C)(C)[C@@H](O)CC(=O)O1
inactive: Potency [1] | Potency [2]

CCOc1ccc2c3c1O[C@H]1[C@@H](O)C=C[C@H]4[C@@H](C2)N(C)CC[C@@]341
inactive: Potency [1] | Potency [2]

CCOC(=O)c1ccccc1C(=O)OCC
inactive: Potency [1] | Potency [2]

C=CC[C@]1(O)CC[C@H]2[C@@H]3CCC4=CCCC[C@@H]4[C@H]3CC[C@@]21C
inactive: Potency [1] | Potency [2]

CCNC1(c2cccs2)CCCCC1=O (stereo unspecified)
inactive: Potency [1] | Potency [2]

CC[C@H]1CN2CC[C@H]1C[C@@H]2[C@@H](O)c1ccnc2ccc(OC)cc12
inactive: Potency [1] | Potency [2] | Potency [3] | Potency [4] | outcome [5] | outcome [6]

CCN1CC2(COC)C3[C@@H](OC)C4C1C3(C1C[C@]3(O)[C@H](OC(=O)c5ccccc5)C1[C@]4(OC(C)=O)[C@@H](O)[C@@H]3OC)[C@H](OC)C[C@H]2O (stereo partly specified)
inactive: Potency [1] | Potency [2] | Potency [3] | Potency [4] | outcome [5] | outcome [6]

C/C=C(\C)C(=O)OC1C(C)OC(OC2C(C)OC(OC3CCC4(C)C(=CCC5C4CCC4(C)C(C(C)OC6OC(COC7OC(CO)C(O)C(O)C7O)C(O)C(O)C6O)CCC54O)C3)CC2OC)C(O)C1OC (stereo unspecified)
inactive: Potency [1] | Potency [2] | outcome [3] inactive [at 11.6 µM] | activity change, negative = thiol reactive [4] 16.4% [at 11.5 µM] | activity, negative = inhibition [5] 0% [at 11.6 µM] | redox activity (% of DA3003) [6] -7.77% [at 11.5 µM]

COC1C(O)C(C)OC(OC2C(CO)O[C@@H](O[C@@H]3CC4CCC5C(CC[C@]6(C)[C@@H](C7=CC(=O)OC7)CC[C@]56O)[C@@]4(C)[C@H](O)C3)C(O)C2O)C1O (stereo partly specified)
inactive: Potency [1] | Potency [2] | Potency [3] | Potency [4] | outcome [5] | outcome [6]

C=C[C@H]1[C@H](O[C@@H]2O[C@H](CO)[C@@H](O)[C@H](O)[C@H]2O)OC=C2C(=O)OCC[C@H]21
inactive: Potency [1] | Potency [2] | Potency [3] | Potency [4] | outcome [5] | outcome [6]

CC(C)=C1CC[C@]23CO[C@H](C2)[C@@](O)(C(=O)O)CCC13 (stereo partly specified)
inactive: Potency [1] | Potency [2] | Potency [3] | Potency [4] | outcome [5] | outcome [6]

Oc1ccc2c3c1O[C@H]1[C@H](N(CCCl)CCCl)CC[C@@]4(O)[C@@H](C2)N(CC2CC2)CC[C@]314
inactive: outcome [1] inactive [at 9.52 µM] | activity change, negative = inhibition [2] -3.35% [at 9.73 µM] | outcome [3] inactive [at 11.6 µM] | activity change, negative = thiol reactive [4] 7.36% [at 11.5 µM] | activity, negative = inhibition [5] 1.59% [at 11.6 µM] | redox activity (% of DA3003) [6] -0.579% [at 11.5 µM]
